Our source for the outcome values is PubChem BioAssay AID1079 (Emory University Molecular Libraries Screening Center, 2008).

This experiment has as its target Estrogen receptor (Homo sapiens) (UniProt P03372). The experiment in a line: ERα–SRC-3 coactivator interaction inhibitors, confirmation, orthogonal assay, biochemical, ELISA, streptavidin-HRP readout (AID 1079). To be noted: ELISA ERalpha-biotin SRC-3 binding; series mostly up to 50 µM. Background: An ELISA detects its analyte on a solid surface through an enzyme-linked reagent.

Results with a measured potency or affinity are listed apart. The source made the active and inactive calls.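 Rule for the calls: active = fitted half-effect concentration IC50 at or below a set limit, with percent of control there 60 or less; inactive = the rest.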

Sequence of Estrogen receptor (Homo sapiens) (P03372 whole entry, looked up): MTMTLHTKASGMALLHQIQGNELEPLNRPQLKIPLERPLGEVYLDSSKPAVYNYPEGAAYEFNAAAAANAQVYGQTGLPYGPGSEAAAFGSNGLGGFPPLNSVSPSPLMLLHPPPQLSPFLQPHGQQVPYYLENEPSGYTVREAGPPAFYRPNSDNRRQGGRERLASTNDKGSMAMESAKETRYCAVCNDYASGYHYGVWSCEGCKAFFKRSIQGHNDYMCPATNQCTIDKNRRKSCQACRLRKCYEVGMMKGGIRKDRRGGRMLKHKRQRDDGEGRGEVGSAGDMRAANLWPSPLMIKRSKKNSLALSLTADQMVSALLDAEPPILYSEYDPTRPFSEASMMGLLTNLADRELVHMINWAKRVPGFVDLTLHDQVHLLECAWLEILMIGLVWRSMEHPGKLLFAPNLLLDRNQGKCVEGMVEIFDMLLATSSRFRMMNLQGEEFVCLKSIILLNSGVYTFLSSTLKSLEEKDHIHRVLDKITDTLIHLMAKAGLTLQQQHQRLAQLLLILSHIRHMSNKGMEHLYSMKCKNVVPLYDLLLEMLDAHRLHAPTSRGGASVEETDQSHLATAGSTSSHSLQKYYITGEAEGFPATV

Turning to `N#Cc1ccc(N2CCN(C(=O)CCCCCn3c(=S)[nH]c4ccccc4c3=O)CC2)cc1`, the compound was called inactive.

For the compound `O=C(CCCCCCCn1c(=S)[nH]c2ccccc2c1=O)N1CCN(c2cccc(Cl)c2)CC1`, the call was inactive.
